Screens from PubChem.
PrP UTR inh – inhibition of PrP 5' UTR reporter expression; cell-based PrP 5' UTR mRNA reporter, plate reader; 340,000 tested, 0.35% active; inhibition, % (test concentration not listed); AID 488862, 2010; in the data active = inhibition above about 52%; note: 0 = median of the neutral control wells
PrPC surface inh – inhibitors of human cell surface prion protein PrPC, primary screen, cell-based, TR-FRET; Major prion protein (Homo sapiens), P04156; TR-FRET read-out; inhibition, % at 13.8 µM; 370,000 tested, 0.43% active; AID 720596, 2013; in the data active = inhibition above about 24%; note: 0% = median of the test wells and 100% = reference compound wells
SSB-PriA inh – inhibitors of Klebsiella pneumoniae PriA binding to SSB C-terminal tail, primary screen, biochemical, AlphaScreen; 430,000 tested, 0.6% active; AID 1272365, 2023; inhibition, % at 33 µM; AlphaScreen SSBct-PriA binding, biotinylated peptide; PriA–SSB C-terminal tail interaction (Klebsiella pneumoniae); in the data active = inhibition mostly above about 37%, no sharp cut-off; inactive = mostly below about 20%;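 note: plate controls were negative control peptide for no effect and reference peptide for full effect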
MazEF act – activators of E. coli MazEF toxin-antitoxin RNase, primary screen, biochemical, fluorescence, uHTS. Endoribonuclease toxin MazF (Escherichia coli (strain K12)), P0AE70. FAM/BHQ RNA-DNA oligo cleavage fluorescence, 5 h. activation, % at 20 µM. 350,000 tested, 0.32% active. AID 504720, 2011; in the data active = activation above about 50%
Target sequence (P0AE70 whole entry, looked up): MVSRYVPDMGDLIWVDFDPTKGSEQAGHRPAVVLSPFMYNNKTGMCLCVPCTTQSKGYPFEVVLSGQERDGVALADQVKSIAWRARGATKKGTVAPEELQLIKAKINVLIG
PfHsp40 rescue – rescue of yeast from PfHsp40 toxicity, primary screen, S. cerevisiae, ATP luminescence | S. cerevisiae expressing PfHsp40, growth rescue | growth rescue, % at 12.5 µM | 340,000 tested, 0.68% active | AID 504582, 2011; in the data active = growth rescue above about 28%, passing the limit was not always enough;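 note: yeast W303a lacking pdr1 and pdr3 grown in galactose medium; growth measured after three days at 30 °C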
PrP 5UTR single – prion 5' UTR mRNA inhibition, cherry-pick retest | cell-based prion protein 5' UTR reporter, plate reader | shares compounds with PrP UTR inh | inhibition, % at 2.5 µM | AID 504592, 2011 | 1,100 tested, 48% active; in the data active = inhibition above about 54%
* marks the source's active call; other numbers are inactive results; . = no result shown. In the library only some 1.8% were active in any assay of this set; here they are far more common.

SMILES	PrP UTR inh	PrPC surface inh	SSB-PriA inh	MazEF act	PfHsp40 rescue	PrP 5UTR single
CC(C)(C)C(=O)Nc1cc2nn(-c3ccccc3)nc2cc1Cl	86.4*	5.1	-12.3	-3.1	0.6	72.7*
Oc1ccc(Cl)cc1N=Nc1ccccc1	-22.6	-7.9	58.1	3.4	0.9	.
CCCCCn1nc(-c2ccccc2)c2nc3ccccc3nc21	-21.8	3.1	-11.3	-899.5	-0.2	.
O=C(c1ccco1)N1CCN(S(=O)(=O)/C=C/c2ccccc2)CC1	56.4*	-3.0	-14.8	-1.2	-0.5	11.4
Cc1cc(Nc2ccc(Cl)cc2)c2c([N+](=O)[O-])ccc(C)c2n1	.	.	55.6	.	.	.
CC1CCCC(NC(=O)Cn2cc(Br)ccc2=O)C1C (centres undefined)	-28.5	-7.3	-10.0	7.6	-1.7	.
CCCN1CCCc2cc(CCNS(=O)(=O)c3ccccc3)ccc21	.	.	86.3	.	.	.
O=C1CN(C(=O)c2ccc(F)c(S(=O)(=O)N3CCOCC3)c2)c2ccccc2N1	58.9*	0.6	7.5	1.2	0.7	35.7
COC(=O)C1=C(C(=O)OC)SC2(S1)C(C(=O)OC)=C(C(=O)OC)Sc1c2ssc1=O	74.8*	-24.4	95.7*	-25.2	18.7	71.6*
COC(=O)c1ccc(S(=O)(=O)N2CC(Oc3nc4c(Cl)cccc4s3)C2)cc1	.	.	1.0	.	.	.
C[C@H](CO)N1C[C@H](C)[C@@H](CN(C)S(=O)(=O)c2ccc(F)cc2)Oc2c(NC(=O)Nc3ccc(C(F)(F)F)cc3)cccc2C1=O	-18.5	-6.2	-3.6	10.0	-0.7	.
O=C(Nc1nc2cc3c(cc2s1)OCCO3)c1ccco1	78.5*	0.9	-6.7	5.3	1.0	80.6*
CCCC[C@@H](C)C[C@@H](C)C(=O)N(C)[C@@H](CC(C)C)C(=O)N[C@H](C(=O)N(C)[C@H](C(=O)N1C[C@@H](O)C[C@H]1C(=O)N1C(=O)C=C[C@@H]1C)C(C)C)C(C)OC(C)=O (some centres undefined)	85.3*	.	4.2	10.0	0.0	95.9*
COc1ccc(/C(O)=C2\C(=O)C(=O)N(CCN(C)C)C2c2cc(OC)c(OC)c(OC)c2)c(C)c1 (centres undefined)	-18.6	-2.1	.	5.8	-0.5	.
CCN(CC)c1nc(N2CCN(C)CC2)nc2ccccc12	-31.6	-8.5	-4.4	2.4	-1.7	.
COc1cc(C2C3=C(Nc4ncnn42)c2ccccc2CC3)cc(OC)c1OC (centres undefined)	61.7*	-7.0	-10.1	-9.8	-0.1	85.6*
Oc1ccc(Cl)c2cccnc12	2.0	-3.4	-3.7	8.7	-1.1	.
CC(=NOCc1nc2ccccc2c(=O)n1N=Cc1cc(C)cc([N+](=O)[O-])c1O)c1ccccc1	.	.	1.3	.	.	.
COc1ccccc1-c1nnc2sc(-c3cc4ccccc4o3)nn12	53.6*	-0.6	-12.1	3.5	-0.3	64.0*
COc1ccc2cc(C(=O)N3CCC(S(=O)(=O)C(C)(C)C)C3)[nH]c2c1 (centres undefined)	.	.	4.0	.	.	.
Cc1cnc(NC(=O)c2ccc3c(c2)OCCO3)s1	81.3*	16.1	-9.2	11.4	0.1	72.8*
Cc1nnc(SCC(=O)Nc2cc(-c3cc(C)c(C)cc3C)nn2-c2ccccc2)s1	58.9*	-1.1	-3.2	-2.8	2.8	-8.8
Cn1nc(-c2ccccc2)c2ncc(C(F)(F)F)cc21	-16.3	.	-9.1	8.3	-1.1	.
COC(=O)CC(C)=NNc1ccc(S(=O)(=O)N2CCCC2)cc1[N+](=O)[O-]	.	.	22.2	.	.	.
CCCCCCCCn1c(NS(=O)(=O)c2ccc(C)cc2)c(S(=O)(=O)c2ccccc2)c2nc3ccccc3nc21	.	.	49.8	.	.	.
SMILES	PrP UTR inh	PrPC surface inh	SSB-PriA inh	MazEF act	PfHsp40 rescue	PrP 5UTR single
CCc1ccc(-c2cc(C(=O)Nn3cnnc3)c3ccccc3n2)cc1	69.6*	4.0	-7.5	-0.2	-1.3	61.2*
Cc1ccc(-n2c(O)c(C=NNC(=O)C3COc4ccccc4O3)c3ccccc3c2=O)cc1 (centres undefined)	.	.	-11.8	.	.	.
CCOC(=O)CC/C(C)=N\N=C1\SC(CC(=O)O)C(=O)N1c1ccccc1 (centres undefined)	84.9*	0.3	.	-0.9	2.0	-18.3
Cc1c(Cl)cccc1NC(=S)N1CCN(S(=O)(=O)c2cccs2)CC1	-27.0	-3.4	-0.1	4.1	0.5	.
COc1cc(NC(=O)c2cccs2)c(C(=O)OCC(=O)c2cc(C)n(-c3ccccc3)c2C)cc1OC	70.9*	-4.8	-10.8	-16.2	-0.2	73.2*
Clc1ccccc1N=Nc1ccccn1	68.1*	-8.5	7.2	-110.9	-0.2	-22.5
COC(=O)C(NC(=O)Nc1ccccc1OC)C(C)C (centres undefined)	-26.2	1.7	-6.8	5.1	-1.1	.
CCc1nc(N2CCNCC2)c(C#N)c2c1CSC(C)(C)C2	-27.4	-6.9	-16.1	1.8	-0.8	.
COc1cccc2c1C(=O)c1c(O)c3c(c(O)c1C2=O)CC(O)(C(=O)CO)CC3OC1CC(N(C)C)C(O)C(C)O1 (centres undefined)	85.6*	-16.6	15.3	-713.0	100.1*	95.1*
c1cc2c(cc1C1=NNC(=NC3CC3)SC1)OCCO2	90.8*	-5.2	-1.2	8.3	-2.4	91.2*
Cc1cc(/C=C2\SC(=S)N(C)C2=O)c(C)n1-c1ccc(O)cc1	76.1*	-9.1	2.6	-42.3	450.0*	77.3*
Cc1ccc(/C=C2\SC(=S)N(CCCC(=O)NNC(=O)c3ccccc3O)C2=O)cc1	52.8*	0.0	-1.7	-21.2	-0.6	75.0*
COC(=O)c1ccc(C(=O)N=c2sc3cc4c(cc3n2C)OCCO4)cc1	.	.	-4.0	.	.	.
CC(C)c1ccccc1NC(=S)N1CCN(S(=O)(=O)c2cccs2)CC1	86.9*	-2.7	-4.6	13.8	-1.1	-7.2
C[C@H]1COc2cc(Br)ccc2S(=O)(=O)N1Cc1cn(Cc2ccc(C(F)(F)F)cc2)nn1	.	-5.5	.	.	.	.
CCN(CC)CCNC(=S)NC(=O)c1cn(-c2ccccc2)nc1-c1ccc(OC)cc1	67.2*	-9.0	11.2	13.5	0.0	6.0
Cc1ccc(S(=O)(=O)Nc2c(NC3CCCCC3)c3ccccc3oc2=O)cc1	-6.4	11.1	-18.1	0.2	2.1	.
Cc1nc2ccc([N+](=O)[O-])cc2nc1C	-23.7	-40.9	1.8	4.7	-0.4	.
Cn1c(O)c(C=NC2CCCCC2)c(=O)[nH]c1=S	53.1*	6.2	-9.5	-2.5	-0.2	-21.1
C=CCOc1nc(N(C)C)nc(N(C)C)n1	-9.0	-2.1	-1.6	0.4	-0.6	.
CCc1ccccc1NC(=O)CSc1nc2ccccc2nc1N1CCOCC1	58.1*	5.8	-7.9	-3.2	0.6	-7.9
O=C(Nc1nncs1)c1cc2c(s1)CCC2	-3.5	3.2	-0.6	-3.9	-0.5	.
